Results: PubChem BioAssay (NCI)
The panel holds about 83,000 compounds, 20% with a hit somewhere; the sample as a whole holds those more often.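 The endpoint reported here, percent growth, reads 100 for growth as untreated, 0 for no net growth and -100 for all cells dead.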 Unmarked numbers belong to inactive results. Active and inactive are the calls of the source. The calls were made as follows: active = growth percent below 10; inactive = the rest.

What was measured:
Assay in all cases: NCI-60 one-dose screen, 48 h (100 = growth as untreated, 0 = no growth, -100 = all killed)
Settings in all cases: 10 µM unless noted
NCI-H23 lung = tested on: NCI-H23 lung
NCI-H322M lung = tested on: NCI-H322M lung
HOP-62 NSCLC = tested on: HOP-62 NSCLC
NCI-H460 lung = tested on: NCI-H460 lung
HOP-92 NSCLC = tested on: HOP-92 NSCLC
NCI-H522 lung = tested on: NCI-H522 lung
A549/ATCC NSCLC = tested on: A549/ATCC NSCLC
786-0 renal = tested on: 786-0 renal
COLO 205 colon = tested on: COLO 205 colon
DU-145 prostate = tested on: DU-145 prostate
K-562 leukemia = tested on: K-562 leukemia
MALME-3M melanoma = tested on: MALME-3M melanoma
MDA-MB-231 breast = tested on: MDA-MB-231 breast
RXF 393 renal = tested on: RXF 393 renal
SF-268 CNS = tested on: SF-268 CNS
SF-295 CNS = tested on: SF-295 CNS
SF-539 CNS = tested on: SF-539 CNS
UACC-257 melanoma = tested on: UACC-257 melanoma
M14 melanoma = tested on: M14 melanoma
HCT-15 colon = tested on: HCT-15 colon

| SMILES | growth (NCI-H23 lung) [%] | growth (NCI-H322M lung) [%] | growth (HOP-62 NSCLC) | growth (NCI-H460 lung) | growth (HOP-92 NSCLC) | growth (NCI-H522 lung) | growth (A549/ATCC NSCLC) | growth (786-0 renal) | growth (COLO 205 colon) | growth (DU-145 prostate) [%] | growth (K-562 leukemia) | growth (MALME-3M melanoma) | growth (MDA-MB-231 breast) | growth (RXF 393 renal) | growth (SF-268 CNS) | growth (SF-295 CNS) | growth (SF-539 CNS) | growth (UACC-257 melanoma) | growth (M14 melanoma) | growth (HCT-15 colon) |
| --- | --- | --- | --- | --- | --- | --- | --- | --- | --- | --- | --- | --- | --- | --- | --- | --- | --- | --- | --- | --- |
| O=Cc1cc2ccccc2nc1Nc1nccs1 | 52.4 | 91.8 | 62.2% | 61.8% | 81% | 83.1% | 96.9% | 69% | 69.7% | 80.3 | 109% | 73.1% | 68.6% | 53.2% | 54.8% | 92.9% | 87.3% | 102% | 101% | 46.4% |
| N#C/C(=C\c1c(-c2ccccc2)[nH]c2ccccc12)S(=O)(=O)c1ccccc1 | 40.7 | 60 | 39.2% | 16.1% | 53% | 54.9% | 45.5% | 51.3% | 12.8% | 21.2 | 17.5% | 76.5% | 47.2% | – | 53% | 25.7% | -20.1% (active) | 73.8% | 42.8% | 44.1% |
| CSc1nc2c(c(=O)n1C)N=C1c3ccccc3C(=O)C1C(c1ccccc1)N2 (centres undefined) | 85 | 95.1 | 76.9% | 76.2% | 28.7% | 103% | 81.6% | 91.9% | 73.5% | 81.9 | 32.9% | 42.6% | 82.8% | – | 81.7% | -10.6% (active) | 68% | 102% | 62.2% | 62.4% |
| CCOC(=O)c1c(Cl)c2c(n1Cc1ccccc1)-c1oncc1CCC2 | 86.9 | 94 | 80% | 81% | 84.7% | 35.7% | 43% | 83.1% | 56.9% | 103 | 18.6% | 42.3% | 64.4% | 64.3% | 86.7% | – | 74% | 79.7% | 55.3% | 36.1% |
| COc1ccc(C(O)(CCC(C)C)C(CN2CCOCC2)c2ccc(Cl)cc2)cc1 (centres undefined) | 74.6 | 88.3 | 63.6% | 86.8% | 77.8% | -16.9% (active) | 62.4% | 73.3% | 76.4% | 73.8 | 15.3% | 39.2% | 68.5% | 88.3% | 80.2% | – | 64.7% | 69.4% | 37.1% | 35.6% |
| CCOC(=O)c1cnc2ccc(Cl)cc2c1NCCCN(C)C | 22 | 10.4 | 8.63% (active) | 1.86% (active) | 41.1% | -17.5% (active) | 4.15% (active) | 8.14% (active) | 31.4% | 19.2 | 1.51% (active) | -6.52% (active) | 15.8% | -3.24% (active) | 1.81% (active) | – | -12.7% (active) | -3.99% (active) | 2.88% (active) | 26.2% |
| COc1cc([C@@H]2NC(=O)NC(C)=C2C(=O)Nc2nc(-c3ccc(Cl)cc3)cs2)ccc1O | 96.3 | 95.4 | 86.1% | 102% | 103% | 84% | 97.1% | 98.4% | 116% | 102 | 99.9% | 95.4% | 92.6% | – | 94% | 98.2% | 95.7% | 104% | 94.2% | 100% |
| Cc1ccc(NCCNCC(O)CO)c2c(=O)c3ccccc3sc12 (centres undefined) | 29.6 | 25.1 | 20.3% | -66.3% (active) | -2.88% (active) | 26.6% | -2.08% (active) | 27.1% | -87.2% (active) | 11.9 | -13.4% (active) | -12.4% (active) | -15.9% (active) | 13.8% | 29.3% | 25.4% | 47.3% | 6.52% (active) | -71% (active) | -37.2% (active) |
